Inconclusive results are not listed. The source made the active and inactive calls. Unless noted, calls follow the shape of the dose curve; as a rule, active = well fitted curve in the direction sought with a large enough effect in the repeat runs; inconclusive = weak or mixed curves; inactive = no such curve, though single readings can be large; an effect the other way counts as inactive or inconclusive.
Columns and labels:
[1] = biological target: Estrogen receptor (Homo sapiens) (UniProt P03372); experiment: qHTS assay to identify small molecule antagonists of the estrogen receptor alpha (ER-alpha) signaling pathway using the BG1 cell line in the presence of 0.1 nM 17-beta-estradiol (AID 1259244); also: nearly all actives have a fitted effect of over 50% in size; also: potency is read from the fitted curve at half-maximal effect
Estrogen receptor (Homo sapiens), sequence (P03372 whole entry, looked up): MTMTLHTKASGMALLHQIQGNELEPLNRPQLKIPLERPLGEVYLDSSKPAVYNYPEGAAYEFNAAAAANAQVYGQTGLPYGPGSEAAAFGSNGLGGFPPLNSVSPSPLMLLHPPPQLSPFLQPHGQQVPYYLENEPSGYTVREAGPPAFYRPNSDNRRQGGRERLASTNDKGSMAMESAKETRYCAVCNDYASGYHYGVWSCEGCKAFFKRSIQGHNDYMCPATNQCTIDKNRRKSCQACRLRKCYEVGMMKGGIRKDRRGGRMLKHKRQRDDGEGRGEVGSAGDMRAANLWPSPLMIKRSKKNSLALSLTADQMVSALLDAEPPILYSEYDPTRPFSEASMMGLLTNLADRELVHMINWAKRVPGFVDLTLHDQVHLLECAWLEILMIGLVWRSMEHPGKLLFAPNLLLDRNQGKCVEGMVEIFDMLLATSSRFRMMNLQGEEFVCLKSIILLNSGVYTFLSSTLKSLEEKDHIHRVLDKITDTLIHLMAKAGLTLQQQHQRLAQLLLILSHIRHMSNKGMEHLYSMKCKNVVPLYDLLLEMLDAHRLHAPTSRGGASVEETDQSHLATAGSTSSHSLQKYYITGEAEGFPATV
In short: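 Seeding of stripped-serum-adapted VM7Luc4E2 cells, 24 h attachment, compound transfer, then 0.1 nM final 17beta-estradiol; after 22 h incubation, ONE-Glo reagent and luminescence reading.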

[2] = qHTS assay to identify small molecule HDAC inhibitors (AID 1259364); also: potency is read from the fitted curve at half-maximal effect;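 also: wild-type HCT-116 cells with endogenous class I/II HDAC activity; nearly all actives have a fitted effect of over 45% in size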
In short: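 After a 2 hr compound incubation (37C, 5% CO2), HCT-116 cells seeded at 1,500/well the day before received HDAC-Glo reagent; signal read as luminescence after 30 min at room temperature.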

[3] = qHTS assay to identify small molecule HDAC inhibitors - cell viability counter screen (AID 1259365); also: series mostly up to about 92 µM; nearly all actives have a fitted effect of over 50% in size
In short: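 HCT-116 (wild type), 1,500 cells/well, overnight 37C/5% CO2; compound in DMSO 2hr; CellTiter-Glo 30min RT; luminescence read.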

[4] = qHTS assay to identify small molecule agonists of the sonic hedgehog signaling (Shh) pathway - cell viability counter screen (AID 1259366); also: nearly all actives have a fitted effect of over 50% in size; also: potency is read from the fitted curve at half-maximal effect
In short: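 CellTiter-Fluor fluorescence read-out, 1 hr at 37C, added after 23hr compound exposure. Cells: 3T3 Gli1-Luc, an NIH/3T3 clone with stably integrated Gli1-Luc reporter, plated 4hr before compound.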

[5] = qHTS assay to identify small molecule antagonists of the sonic hedgehog signaling (Shh) pathway - cell viability counter screen (AID 1259367); also: nearly all actives have a fitted effect of over 55% in size; also: potency is read from the fitted curve at half-maximal effect
In short: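 Fluorescence read-out (CellTiter-Fluor, 1 hr at 37C) taken after 23 hr compound treatment of 3T3 Gli1-Luc cells stimulated with conditioned medium. Cells were seeded at 2,000 per well and pre-incubated 4 hr.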

[6] = biological target: Estrogen receptor beta (Homo sapiens) (UniProt Q92731); experiment: qHTS assay to identify small molecule agonists of the estrogen receptor beta (ER-beta) signaling pathway (AID 1259377; active = well fitted activation curve with a large enough effect in the signal ratio in the repeat runs, not every such curve was filed as active; the % refers to the signal ratio)
Estrogen receptor beta (Homo sapiens), sequence (Q92731 whole entry, looked up): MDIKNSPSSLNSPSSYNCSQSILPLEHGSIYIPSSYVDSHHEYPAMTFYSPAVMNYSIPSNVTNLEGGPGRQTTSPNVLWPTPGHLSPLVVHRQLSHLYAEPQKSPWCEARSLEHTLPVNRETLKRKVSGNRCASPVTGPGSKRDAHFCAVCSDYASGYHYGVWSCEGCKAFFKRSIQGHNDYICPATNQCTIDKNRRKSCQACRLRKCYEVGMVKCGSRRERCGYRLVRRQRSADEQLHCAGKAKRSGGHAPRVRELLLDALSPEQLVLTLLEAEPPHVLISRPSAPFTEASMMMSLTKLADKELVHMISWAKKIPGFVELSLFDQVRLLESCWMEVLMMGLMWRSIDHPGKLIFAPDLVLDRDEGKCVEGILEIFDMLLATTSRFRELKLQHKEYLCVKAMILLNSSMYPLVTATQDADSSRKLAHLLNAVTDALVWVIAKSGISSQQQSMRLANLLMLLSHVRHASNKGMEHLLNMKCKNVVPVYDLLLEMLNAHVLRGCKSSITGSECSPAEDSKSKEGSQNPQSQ
In short: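 Beta-lactamase reporter readout: fluorescence of LiveBLAzer B/G FRET substrate after 2 h at room temperature, following 16 h compound treatment of ER-beta-UAS-bla HEK293T cells at 37C in 2% charcoal-stripped FBS medium.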

[7] = biological target: Estrogen receptor beta (Homo sapiens) (UniProt Q92731); experiment: qHTS assay to identify small molecule antagonists of the estrogen receptor beta (ER-beta) signaling pathway (AID 1259378; active = well fitted inhibition curve with a large enough effect in the signal ratio in the repeat runs, not every such curve was filed as active; the % refers to the signal ratio; also: potency is read from the fitted curve at half-maximal effect)
In short: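 ER-beta-UAS-bla HEK293T cells in 2% charcoal-stripped FBS medium treated with compound plus 1nM final 17-beta-estradiol for 16 hr at 37C. Beta-lactamase reporter read by FRET substrate fluorescence after 2 hours at room temperature.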

[8] = qHTS assay to identify small molecule agonists of the androgen receptor (AR) signaling pathway in the presence of an antagonist - cell viability counter screen (AID 1259379); also: nearly all actives have a fitted effect of over 25% in size; also: potency is read from the fitted curve at half-maximal effect
In short: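 Counter screen for cell viability run in parallel with the AR agonist-mode luciferase assay. MDA-kb2 cells were co-treated with nilutamide (3.0uM final) and compounds, then incubated 16 hr at 37C, and CellTiter-Fluor fluorescence was measured.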

[9] = qHTS assay to identify small molecule agonists of the estrogen receptor beta (ER-beta) signaling pathway - cell viability counter screen (AID 1259380); also: nearly all actives have a fitted effect of over 30% in size; also: potency is read from the fitted curve at half-maximal effect
In short: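 In this qHTS counter screen, HEK293T cells carrying an ER-beta/UAS beta-lactamase reporter, grown in 2% charcoal-stripped FBS, received compound for 16 hr; ATP-based CellTiter-Glo luminescence was then read after 30 min at room temperature.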

[10] = biological target: Androgen receptor (Homo sapiens) (UniProt P10275); experiment: qHTS assay to identify small molecule agonists of the androgen receptor (AR) signaling pathway in the presence of an antagonist (AID 1259381; calls by dose curve; also: nearly all actives have a fitted effect of over 15% in size)
Androgen receptor (Homo sapiens), sequence (P10275 whole entry, looked up): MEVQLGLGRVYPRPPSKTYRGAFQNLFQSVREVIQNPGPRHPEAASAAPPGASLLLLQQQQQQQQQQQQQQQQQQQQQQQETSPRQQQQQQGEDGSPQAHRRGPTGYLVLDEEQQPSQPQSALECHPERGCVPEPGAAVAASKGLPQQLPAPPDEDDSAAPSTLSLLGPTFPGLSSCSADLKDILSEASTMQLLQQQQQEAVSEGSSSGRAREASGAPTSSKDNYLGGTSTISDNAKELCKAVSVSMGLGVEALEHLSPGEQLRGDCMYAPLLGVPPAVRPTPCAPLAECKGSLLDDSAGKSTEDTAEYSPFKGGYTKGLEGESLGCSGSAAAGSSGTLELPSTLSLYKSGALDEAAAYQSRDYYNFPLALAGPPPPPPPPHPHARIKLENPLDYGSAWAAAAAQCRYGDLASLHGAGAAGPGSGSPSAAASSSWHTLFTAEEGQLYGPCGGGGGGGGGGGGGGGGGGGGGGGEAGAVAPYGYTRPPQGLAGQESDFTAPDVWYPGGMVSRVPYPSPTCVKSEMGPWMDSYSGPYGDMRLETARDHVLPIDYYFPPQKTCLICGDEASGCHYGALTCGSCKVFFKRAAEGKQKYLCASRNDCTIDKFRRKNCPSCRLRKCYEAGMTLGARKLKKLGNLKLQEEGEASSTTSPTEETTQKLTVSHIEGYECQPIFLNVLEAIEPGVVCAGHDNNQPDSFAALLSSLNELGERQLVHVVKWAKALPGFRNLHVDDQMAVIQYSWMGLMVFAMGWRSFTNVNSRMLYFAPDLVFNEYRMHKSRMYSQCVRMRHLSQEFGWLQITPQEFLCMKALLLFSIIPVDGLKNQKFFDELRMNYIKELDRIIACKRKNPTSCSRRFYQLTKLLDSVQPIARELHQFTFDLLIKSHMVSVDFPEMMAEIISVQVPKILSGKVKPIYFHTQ
In short: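 AR antagonist background: nilutamide 3.0uM final. Cell line: MDA-kb2, MMTV-driven luciferase, responsive to both AR and GR. Exposure 16hr, 37C, no CO2; ONE-Glo luminescence.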

[11] = qHTS assay to identify small molecule antagonists of the estrogen receptor beta (ER-beta) signaling pathway - cell viability counter screen (AID 1259382); also: nearly all actives have a fitted effect of over 55% in size; also: potency is read from the fitted curve at half-maximal effect
In short: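 HEK293T ER-beta-UAS-bla, 2% charcoal-stripped FBS; compounds + 1nM E2 16 hr 37C; CellTiter-Glo luminescence, 30 min RT.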

[12] = qHTS assay to identify small molecule agonists or antagonists of the thyroid stimulating hormone receptor (TSHR) signaling pathway - wild type cell line counter screen (AID 1259384; calls by dose curve)
In short: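 Wild-type Hek293 cells, 800/well, 18 h at 37C, then compound with Ro20-1724 for 30 min RT. cAMP by HTRF (cAMP-d2/anti-cAMP cryptate), 1 h RT, fluorescence read. 15 concentrations, triplicates.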

[13] = qHTS assay to identify small molecule antagonists of the androgen receptor (AR) signaling pathway using the MDA cell line in the presence of 0.5 nM R1881 - cell viability counter screen (AID 1259242); also: nearly all actives have a fitted effect of over 45% in size
In short: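 Human breast carcinoma MDA-kb2 cells, cultured without CO2, receive compounds alongside 0.5 nM (final) R1881 agonist. After 16 hr at 37C, viability is taken as live-cell protease signal.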

[14] = qHTS assay to identify small molecule agonists of the sonic hedgehog signaling (Shh) pathway (AID 1259368; calls by dose curve;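 also: NIH/3T3-derived 3T3Gli1-Luc cells carrying a stable Gli1-driven firefly luciferase reporter; series mostly up to about 92 µM; nearly all actives have a fitted effect of over 15% in size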)
In short: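 Stable NIH/3T3 Gli1-Luc reporter clone; 24 hr cpd exposure after a 4 hr settling period; luminescence endpoint.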

[15] = qHTS assay to identify small molecule antagonists of the sonic hedgehog signaling (Shh) pathway (AID 1259369; calls by dose curve; also: nearly all actives have a fitted effect of over 45% in size)
In short: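 Gli1 transcriptional reporter (firefly Luc) in NIH/3T3 background, conditioned-medium activated. 24hr exposure, luminescence endpoint.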

[16] = biological target: Estrogen receptor (Homo sapiens) (UniProt P03372); experiment: qHTS assay to identify small molecule agonists of the estrogen receptor alpha (ER-alpha) signaling pathway in the presence of an antagonist (AID 1259383; calls by dose curve; also: nearly all actives have a fitted effect of over 15% in size; also: potency is read from the fitted curve at half-maximal effect; as to activation: top concentration of the series differs between compounds)
In short: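 ER-alpha agonism measured under antagonist challenge: 10.0nM ICI-182,780 (final) plus compound, 15 concentrations, 22hr, VM7Luc4E2 ERE-luciferase cells. Read by luminescence.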

[17] = biological target: Thyrotropin receptor (Homo sapiens) (UniProt P16473); experiment: qHTS assay to identify small molecule antagonists of the thyroid stimulating hormone receptor (TSHR) signaling pathway (AID 1259385; calls by dose curve; also: nearly all actives have a fitted effect of over 20% in size)
Thyrotropin receptor (Homo sapiens), sequence (P16473 whole entry, looked up): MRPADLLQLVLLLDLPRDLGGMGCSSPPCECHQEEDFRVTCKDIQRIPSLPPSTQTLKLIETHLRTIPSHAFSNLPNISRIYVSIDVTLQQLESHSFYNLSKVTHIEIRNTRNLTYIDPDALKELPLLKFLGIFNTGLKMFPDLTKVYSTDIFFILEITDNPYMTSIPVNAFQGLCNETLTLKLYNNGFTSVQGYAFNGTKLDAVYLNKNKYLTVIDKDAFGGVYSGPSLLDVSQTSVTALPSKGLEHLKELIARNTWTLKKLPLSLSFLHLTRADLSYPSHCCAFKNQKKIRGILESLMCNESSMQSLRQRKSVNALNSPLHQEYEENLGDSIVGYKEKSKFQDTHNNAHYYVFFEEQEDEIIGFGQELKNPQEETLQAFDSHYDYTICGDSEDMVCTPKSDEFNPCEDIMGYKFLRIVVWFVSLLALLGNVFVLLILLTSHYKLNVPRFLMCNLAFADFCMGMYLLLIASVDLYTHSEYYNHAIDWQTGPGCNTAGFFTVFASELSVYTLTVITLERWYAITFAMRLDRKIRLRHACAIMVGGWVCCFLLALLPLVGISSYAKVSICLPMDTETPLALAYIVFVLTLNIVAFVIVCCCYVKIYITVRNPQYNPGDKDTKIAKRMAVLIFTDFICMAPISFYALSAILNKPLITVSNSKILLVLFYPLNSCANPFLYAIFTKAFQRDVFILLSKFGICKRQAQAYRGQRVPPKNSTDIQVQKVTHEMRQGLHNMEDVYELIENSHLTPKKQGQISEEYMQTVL
In short: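 TSHR-HEK293 cells (800/well) plated 18 h, then compounds with Ro20-1724 and TSH at 1.5 ng/mL final, 30 min at room temperature. cAMP quantified by HTRF (cAMP-d2/anti-cAMP-cryptate, 1 h); 15 concentrations in triplicate.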

[18] = qHTS assay to identify small molecule phospholipidosis (PLD) inducers (AID 1259344; active = well fitted curve in the direction sought with a large enough effect; an effect the other way counts as inactive or inconclusive)
In short: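 Read-out is LipidTOX Red fluorescence (ex 595/em 615) imaged in HepG2 cells after 24 h compound exposure at 37 C, with Hoechst nuclear counterstain (ex 352/em 461) allowing per-cell normalisation.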
% is scaled to controls: 0 for no effect and ±100 for the full control effect.

N#CC(CCc1ccc(Cl)cc1)(Cn1cncn1)c1ccccc1 (stereo unspecified)
active: Potency [1] 27.3 µM | Potency [4] 48.6 µM | Potency [5] 27.3 µM | Potency [7] 30.6 µM | Potency [8] 48.6 µM | Potency [9] 68.6 µM | Potency [11] 48.6 µM
inactive: Potency [2] | outcome [3] | outcome [6] | Potency [10] | Potency [12]

C[N+](C)=CCl
inactive: outcome [13] | Potency [1] | Potency [2] | outcome [3] | Potency [5] | outcome [14] | Potency [15] | Potency [8] | Potency [9] | Potency [11] | Potency [16] | Potency [12] | Potency [17]

CCCCOC(=O)c1ccccc1N
inactive: outcome [13] | Potency [2] | outcome [3] | Potency [4] | Potency [5] | outcome [14] | Potency [15] | outcome [6] | Potency [7] | Potency [8] | Potency [11]

C=CCC1=C(C)[C@@H](OC(=O)[C@@H]2[C@@H](C=C(C)C)C2(C)C)CC1=O
inactive: Potency [2] | outcome [3] | outcome [14] | Potency [15] | Potency [12]
active: Potency [1] 24.3 µM | Potency [8] 48.6 µM

CCOC(=O)N(C)C(=O)CSP(=S)(OCC)OCC
inactive: outcome [13] | Potency [2] | outcome [3] | Potency [4] | Potency [5] | Potency [15] | outcome [6] | Potency [7] | Potency [8] | Potency [9] | Potency [11]

NC1=NC(=O)C(c2ccccc2)O1 (stereo unspecified)
inactive: outcome [13] | outcome [18] | Potency [2] | outcome [3] | Potency [4] | Potency [5] | outcome [14] | Potency [15] | outcome [6] | Potency [7] | Potency [8] | Potency [9] | Potency [11] | Potency [12] | Potency [17]

CCN(CC)C(=O)[C@@H]1C=C2c3cccc4[nH]cc(c34)C[C@H]2N(C)C1
inactive: outcome [13] | Potency [1] | outcome [18] | Potency [2] | outcome [3] | outcome [14] | outcome [6] | Potency [7] | Potency [8] | Potency [11] | Potency [16]

ClCC(Cl)Cl
inactive: outcome [13] | Potency [2] | outcome [3] | Potency [4] | Potency [5] | outcome [14] | Potency [15] | Potency [8] | Potency [9] | Potency [11] | Potency [12] | Potency [17]

CC1=NNC(=O)N(/N=C/c2cccnc2)C1
inactive: outcome [13] | Potency [2] | outcome [3] | Potency [4] | Potency [5] | outcome [14] | Potency [15] | Potency [7] | Potency [8] | Potency [9] | Potency [11] | Potency [12] | Potency [17]

CCCCc1ccc(O)cc1
inactive: outcome [13] | Potency [1] | Potency [2] | outcome [3] | Potency [4] | Potency [5] | outcome [14] | Potency [15] | outcome [6] | Potency [7] | Potency [8] | Potency [9] | Potency [16] | Potency [12] | Potency [17]

CCOC(=O)CP(=O)(OCC)OCC
inactive: outcome [13] | Potency [1] | Potency [2] | outcome [3] | Potency [4] | Potency [5] | outcome [14] | Potency [7] | Potency [8] | Potency [9] | Potency [11] | Potency [16] | Potency [12] | Potency [17]

CCC1(c2ccccc2)C(=O)N=C(O)NC1=O (stereo unspecified)
inactive: outcome [13] | Potency [1] | Potency [2] | Potency [5] | outcome [14] | Potency [15] | outcome [6] | Potency [7] | Potency [8] | Potency [9] | Potency [11] | Potency [16] | Potency [12] | Potency [17]

CC(C)(C)OC(=O)c1ncn2c1[C@@H]1CCCN1C(=O)c1c(Br)cccc1-2
inactive: outcome [13] | outcome [18] | Potency [2] | outcome [3] | Potency [4] | Potency [5] | outcome [14] | Potency [15] | outcome [6] | Potency [7] | Potency [12] | Potency [17]

COC(=O)c1ccccc1S(=O)(=O)NC(=O)Nc1nc(C)cc(C)n1
inactive: outcome [13] | Potency [2] | outcome [3] | Potency [4] | Potency [5] | outcome [14] | Potency [15] | outcome [6] | Potency [7] | Potency [8] | Potency [9] | Potency [11] | Potency [12] | Potency [17]

CNC(=O)Oc1cccc(C(C)C)c1
inactive: outcome [13] | Potency [2] | outcome [3] | Potency [4] | Potency [5] | outcome [14] | Potency [15] | Potency [8] | Potency [9] | Potency [11] | Potency [12] | Potency [17]

CCc1cc2c(s1)-n1c(C)nnc1CN=C2c1ccccc1Cl
inactive: outcome [13] | PLD induction [18] -2.33% [at 1.53 µM] | Potency [2] | outcome [3] | Potency [5] | outcome [14] | Potency [8] | Potency [9] | Potency [11] | Potency [16]
active: Potency [1] 18.8 µM

c1coc(-c2nc3ccccc3[nH]2)c1
inactive: outcome [13] | Potency [1] | outcome [3] | Potency [4] | Potency [5] | outcome [14] | Potency [15] | Potency [7] | Potency [8] | Potency [11] | Potency [12] | Potency [17]
active: Potency [2] 0.611 µM | Potency [16] 7.7 µM
